Test results as given in the supplement of paper PMC6555819.

What was measured:
Assay in all cases: PBM binding z-score (relative to random genomic background probes); higher = stronger binding; sequences stand for … in GC…GCGATTGACAGCGTAGAATGAAGG
[1] = test system: FXR:RXRa (NR concentration 270 nM, RXRa partner concentration 90 nM)
Method in brief: (§1)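 The probes on custom Agilent 4×180K protein-binding microarrays were double-stranded, with 34-nt variable regions bearing direct-repeat seeds, single-nucleotide variants, half-site ablations and random human genomic background sequences. Incubation lasted 1 h with ligand-free nuclear receptor dimers in PBS pH 7.4, 2% milk, 0.02% Triton X-100, 1 mM DTT, 0.2 mg/mL BSA and 0.4 mg/ml salmon testes DNA. Antibodies against each partner (one per run) detected bound dimers, and fluorescence scans were regression-normalized. Binding z-scores take the random background probes as reference.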

[2] = test system: LXRa:RXRa (NR concentration 270 nM, RXRa partner concentration 90 nM)
Method in brief: as §1

[3] = test system: LXRa homodimer (NR concentration 270 nM)
Method in brief: as §1

[4] = test system: LXRb:RXRa (NR concentration 270 nM, RXRa partner concentration 90 nM)
Method in brief: as §1

[5] = test system: LXRb homodimer (NR concentration 270 nM)
Method in brief: as §1

[6] = test system: PPARa:RXRa (NR concentration 270 nM, RXRa partner concentration 90 nM)
Method in brief: as §1

[7] = test system: PPARg:RXRa (NR concentration 180 nM, RXRa partner concentration 90 nM)
Method in brief: as §1

[8] = test system: PPARg:RXRa 270nM:90nM, anti-RXR (NR concentration 270 nM, RXRa partner concentration 90 nM)
Method in brief: as §1

[9] = test system: PPARg:RXRa 30nM:10nM, anti-RXR (NR concentration 30 nM, RXRa partner concentration 10 nM)
Method in brief: as §1

[10] = test system: PPARg:RXRa 90nM:30nM, anti-RXR (NR concentration 90 nM, RXRa partner concentration 30 nM)
Method in brief: as §1

| Sequence | PBM binding z-score [1] | PBM binding z-score [2] | PBM binding z-score [3] | PBM binding z-score [4] | PBM binding z-score [5] | PBM binding z-score [6] | PBM binding z-score [7] | PBM binding z-score [8] | PBM binding z-score [9] | PBM binding z-score [10] |
| --- | --- | --- | --- | --- | --- | --- | --- | --- | --- | --- |
| CAAACTAAGTCAAAGGTCAAAGTCGAGCCAACCA | 6.46 | 6.42 | 5.19 | 6.08 | 2.84 | 6.84 | 11.4 | 10.3 | 11.8 | 12.2 |
| TAGCCTAGGTCGGATCGGGCCAGTATACGCTATA | -0.358 | -0.506 | -0.432 | -0.741 | -0.754 | -0.324 | 0.0462 | -0.371 | -0.755 | -0.538 |
| TAGCCTAGGTCATTCAGGGACCAGTATAGAAAGC | 4.75 | 3.39 | 0.547 | 2.25 | 0.504 | 3.62 | 2.01 | 2.24 | 0.478 | 1.37 |
| TTACCAAGGCGAAAGGTCGTTGATGCACGCCTTG | 1.27 | 1.41 | 0.121 | 1.38 | -0.953 | 3.5 | 5.49 | 6.09 | 5.18 | 6.24 |
| CTGGAAAGGTCGTGCTCAGGTGAGTATACCAAAC | 5.25 | 3.35 | -0.219 | 2.7 | -0.505 | 4.7 | 2.63 | 3.81 | 1.04 | 2.24 |
| TTACCAAGGTGAAAGGTCGTTGATGCACGCCTTG | 3.49 | 3.43 | 0.252 | 2.79 | -0.555 | 5.38 | 9.01 | 7.94 | 6.67 | 8.46 |
| GCTAGCAGGCCATTTGGGTCACTCAATGACGGGC | 0.232 | -0.126 | -0.618 | -0.0783 | -0.885 | 1.34 | 0.697 | 0.632 | -0.477 | -0.0514 |
| ATCTCTAGGTAATCAAGTTCAGTGAATGCCGAAC | 0.473 | 1.01 | 1.61 | 0.658 | 0.711 | 1.01 | 0.317 | 1.19 | 0.611 | 1.19 |
| AGAATGAGGTTACCCAAGATCAGGGAAACGCTTG | 1.63 | 5.76 | -0.558 | 2.48 | -0.333 | 3.05 | 2.29 | 2.2 | 0.837 | 1.49 |
| AGTATGAGGTTAAGATCAGGGAAACAGAATACAT | 1.71 | 2.36 | 0.00803 | 1.84 | 0.314 | 3.08 | 1.76 | 1.45 | 0.773 | 1.12 |
| CCGACTGGGCCATCAGGTCATTGATATCAACGTT | 1.52 | 1.05 | 0.75 | 1.38 | -0.6 | 2.19 | 1.69 | 2.75 | 0.458 | 1.85 |
| ATCTCTAGGTAAAGGTAGTTCAGTGAATGCAAAT | 0.462 | 2.47 | 0.775 | 0.88 | 0.769 | 1.08 | 0.966 | 2.17 | 0.811 | 1.4 |
